Measurements taken from PubChem BioAssay.
Activity calls are given as the source filed them.

Assays:
[1] = binders of probe aFSTL3 on microarray, primary screen, stem cell growth factor project, biochemical, small-molecule microarray, fluorescence 635/667 (AID 1064); settings: higher = more signal;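 further: measures binding of the biotinylated anti-FSTL3 antibody to printed compounds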
[2] = binders from COS7 lysate, DM2A8 probe, primary screen, torsin A project, cell lysate, small-molecule microarray, fluorescence 635/667 (AID 1065); settings: higher = more signal, COS7 lysate expressing mutant human TOR1A
[3] = binders of probe aFGF2 on microarray, primary screen, stem cell growth factor project, biochemical, small-molecule microarray, fluorescence 635/667 (AID 1067); settings: higher = more signal;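 further: measures binding of biotinylated aFGF2 protein to printed compounds on slides; z-score merges feature fluorescence and signal-to-noise across triplicate slides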
[4] = binders of probe aFGF10 on microarray, primary screen, stem cell growth factor project, biochemical, small-molecule microarray, fluorescence 635/667 (AID 1071); settings: higher = more signal;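 further: score merges 667 nm spot intensity and signal to noise from triplicate slides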
[5] = molecular target: Neurogenic locus notch homolog protein 2 (Homo sapiens) (UniProt Q04721); experiment: Notch2 binders on small-molecule microarrays, primary screen, biochemical, small-molecule microarray, 635 nm fluorescence, stem cell growth factors (AID 1073); settings: Notch2 binding, higher = more signal
[6] = molecular target: Pro-neuregulin-1, membrane-bound isoform (Homo sapiens) (UniProt Q02297); experiment: NRG1 binders on small-molecule microarrays, primary screen, psychiatric disease protein project, biochemical, small-molecule microarray, fluorescence 635/667 (AID 1075); settings: NRG1 binding, 635 nm fluorescence, higher = more signal;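 further: score combines 667 nm spot fluorescence with signal to noise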
[7] = test system: Neuregulin-1 EGF-like domain; experiment: binders of neuregulin-1 EGF-like domain, primary screen, biochemical, small-molecule microarray, 635 nm fluorescence (AID 1081); settings: small-molecule microarray binding, higher = more signal;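 further: binding of the protein to compounds printed on small-molecule microarray slides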
[8] = FRG1 promoter luciferase signal modulators, primary screen, FRG1 inhibition for FSHD, cell-based, C2C12 myotubes, firefly/Renilla luciferase, luminescence (AID 1084); settings: higher = more signal, called active from +8 up or from −8 down
[9] = binders of probe aFST on microarray, primary screen, stem cell growth factor project, biochemical, small-molecule microarray, fluorescence 635/667 (AID 1086); settings: higher = more signal;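 further: score merges 667 nm fluorescence with signal-to-noise of each printed compound spot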
[10] = binders of probe aHhip on microarray, primary screen, stem cell growth factor project, biochemical, small-molecule microarray, fluorescence 635/667 (AID 1087); settings: higher = more signal;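 further: score merges spot fluorescence at 667nm with spot signal to noise ratio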

Sequence of Neurogenic locus notch homolog protein 2 (Homo sapiens) (Q04721 whole entry, looked up, canonical isoform): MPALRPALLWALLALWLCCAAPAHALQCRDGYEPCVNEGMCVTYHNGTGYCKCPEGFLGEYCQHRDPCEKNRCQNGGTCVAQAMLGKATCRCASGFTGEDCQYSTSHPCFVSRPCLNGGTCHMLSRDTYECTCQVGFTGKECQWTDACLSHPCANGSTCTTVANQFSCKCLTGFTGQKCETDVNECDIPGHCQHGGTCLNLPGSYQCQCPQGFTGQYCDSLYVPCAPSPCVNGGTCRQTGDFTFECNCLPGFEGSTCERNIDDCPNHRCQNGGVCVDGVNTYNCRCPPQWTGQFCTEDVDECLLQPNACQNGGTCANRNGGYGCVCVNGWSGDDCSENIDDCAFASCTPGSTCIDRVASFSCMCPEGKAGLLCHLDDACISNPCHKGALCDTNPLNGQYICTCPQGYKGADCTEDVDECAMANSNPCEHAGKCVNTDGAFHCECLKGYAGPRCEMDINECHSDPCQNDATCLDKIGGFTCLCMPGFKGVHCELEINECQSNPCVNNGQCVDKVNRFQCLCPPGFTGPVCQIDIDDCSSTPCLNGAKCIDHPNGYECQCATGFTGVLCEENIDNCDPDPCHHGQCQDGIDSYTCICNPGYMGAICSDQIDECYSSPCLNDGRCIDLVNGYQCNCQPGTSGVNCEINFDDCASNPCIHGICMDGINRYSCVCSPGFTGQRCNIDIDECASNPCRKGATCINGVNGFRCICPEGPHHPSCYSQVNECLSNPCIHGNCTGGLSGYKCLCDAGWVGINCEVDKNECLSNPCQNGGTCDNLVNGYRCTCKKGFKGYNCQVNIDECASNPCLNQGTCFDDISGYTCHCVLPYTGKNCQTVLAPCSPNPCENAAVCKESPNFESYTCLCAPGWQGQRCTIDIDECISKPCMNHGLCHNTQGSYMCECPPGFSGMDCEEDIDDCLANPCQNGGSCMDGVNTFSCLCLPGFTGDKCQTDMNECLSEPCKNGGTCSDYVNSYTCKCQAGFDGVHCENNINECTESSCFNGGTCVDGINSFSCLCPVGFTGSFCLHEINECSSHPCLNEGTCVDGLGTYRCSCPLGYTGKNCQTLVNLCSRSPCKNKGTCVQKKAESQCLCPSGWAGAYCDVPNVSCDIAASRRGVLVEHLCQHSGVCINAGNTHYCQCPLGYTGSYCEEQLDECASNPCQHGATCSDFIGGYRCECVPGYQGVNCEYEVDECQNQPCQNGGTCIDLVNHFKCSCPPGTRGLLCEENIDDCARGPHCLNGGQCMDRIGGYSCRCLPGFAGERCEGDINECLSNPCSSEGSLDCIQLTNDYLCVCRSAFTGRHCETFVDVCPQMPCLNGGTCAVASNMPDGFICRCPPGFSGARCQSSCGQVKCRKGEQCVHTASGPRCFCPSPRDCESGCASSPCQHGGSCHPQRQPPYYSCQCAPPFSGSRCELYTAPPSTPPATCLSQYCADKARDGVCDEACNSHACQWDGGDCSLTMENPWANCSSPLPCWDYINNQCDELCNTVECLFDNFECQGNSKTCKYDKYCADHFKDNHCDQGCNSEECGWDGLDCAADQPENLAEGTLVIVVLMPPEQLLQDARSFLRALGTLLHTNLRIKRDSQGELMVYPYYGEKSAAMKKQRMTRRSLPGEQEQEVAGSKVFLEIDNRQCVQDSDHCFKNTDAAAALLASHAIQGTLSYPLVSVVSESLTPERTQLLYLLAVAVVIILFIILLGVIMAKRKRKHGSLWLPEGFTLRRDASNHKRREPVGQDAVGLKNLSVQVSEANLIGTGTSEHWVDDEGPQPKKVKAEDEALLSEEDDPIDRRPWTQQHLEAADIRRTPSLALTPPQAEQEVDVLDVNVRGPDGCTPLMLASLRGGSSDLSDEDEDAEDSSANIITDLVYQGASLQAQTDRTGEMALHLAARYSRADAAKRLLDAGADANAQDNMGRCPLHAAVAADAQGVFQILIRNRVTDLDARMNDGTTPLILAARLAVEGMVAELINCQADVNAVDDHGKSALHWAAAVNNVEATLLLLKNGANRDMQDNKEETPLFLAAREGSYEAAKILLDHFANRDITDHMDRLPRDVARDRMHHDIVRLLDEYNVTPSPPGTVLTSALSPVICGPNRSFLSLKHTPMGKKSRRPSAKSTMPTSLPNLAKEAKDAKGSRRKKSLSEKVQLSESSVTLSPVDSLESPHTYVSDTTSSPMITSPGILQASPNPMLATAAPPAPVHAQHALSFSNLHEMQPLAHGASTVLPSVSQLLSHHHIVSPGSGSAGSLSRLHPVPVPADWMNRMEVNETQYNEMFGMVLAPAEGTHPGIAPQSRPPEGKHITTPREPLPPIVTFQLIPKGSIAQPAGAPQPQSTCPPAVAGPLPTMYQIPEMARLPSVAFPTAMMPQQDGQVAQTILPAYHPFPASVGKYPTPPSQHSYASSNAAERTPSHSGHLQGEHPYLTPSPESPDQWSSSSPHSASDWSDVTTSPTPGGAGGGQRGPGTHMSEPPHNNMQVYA
Sequence of Pro-neuregulin-1, membrane-bound isoform (Homo sapiens) (Q02297 whole entry, looked up, the tested form may be a part, canonical isoform): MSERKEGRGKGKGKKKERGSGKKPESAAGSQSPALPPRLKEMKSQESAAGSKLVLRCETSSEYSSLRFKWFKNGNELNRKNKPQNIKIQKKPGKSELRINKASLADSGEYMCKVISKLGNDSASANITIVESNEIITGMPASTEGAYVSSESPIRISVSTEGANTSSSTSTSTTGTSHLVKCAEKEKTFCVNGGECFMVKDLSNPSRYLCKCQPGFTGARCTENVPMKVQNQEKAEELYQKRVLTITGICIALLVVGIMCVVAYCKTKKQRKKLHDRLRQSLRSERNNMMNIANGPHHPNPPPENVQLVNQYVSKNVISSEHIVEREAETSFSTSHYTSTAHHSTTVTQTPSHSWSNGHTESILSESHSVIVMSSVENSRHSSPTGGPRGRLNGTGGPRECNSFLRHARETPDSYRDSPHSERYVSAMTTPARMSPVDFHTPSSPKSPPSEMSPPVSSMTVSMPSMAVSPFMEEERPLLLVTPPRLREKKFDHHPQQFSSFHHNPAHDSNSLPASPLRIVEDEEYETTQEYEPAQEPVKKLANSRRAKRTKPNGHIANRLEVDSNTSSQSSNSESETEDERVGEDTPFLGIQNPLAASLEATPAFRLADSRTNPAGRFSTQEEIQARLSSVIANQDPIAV

| SMILES | composite z-score [1] | composite z-score [2] | composite z-score [3] | composite z-score [4] | composite z-score [5] | composite z-score [6] | composite z-score [7] | z-score [8] | composite z-score [9] | composite z-score [10] |
| --- | --- | --- | --- | --- | --- | --- | --- | --- | --- | --- |
| CCOC(=O)C1=C[C@@H](C(C)(C)C)N(S(=O)(=O)c2ccc(C)cc2)[C@H]1c1cccc(Cl)c1 | -0.308 | 0.314 | 0.0526 | 0.666 | 1.54 | 0.831 | 0.979 | -2.24 (inactive) | 0.799 | -0.14 |
| COC(=O)[C@@]1(Cc2ccc(F)cc2)[C@H]2c3cc(C(=O)N(C)C)n(Cc4ccc(O)c(OC)c4)c3C[C@H]2CN1C(=O)c1ccccc1 | 0.129 | 0.196 | 0.0398 | 0.531 | 1.35 | 1.26 | 0.786 | 2.98 (inactive) | 0.675 | 1.17 |
| CC(C)=CCCC(C)=CC(O)C1C=CC2C(=O)N(c3ccccc3)C(=O)C2N1Nc1ccccc1F (stereo not given) | -0.0417 | -0.113 | -0.138 | 0.498 | 0.765 | 1.49 | 1.09 | 0.314 (inactive) | -0.174 | -0.329 |
| COC(=O)[C@@]1(Cc2ccc(OC)cc2)[C@H]2c3cc(C(=O)N4CCCC4)n(Cc4ccc(OC(F)(F)F)cc4)c3C[C@H]2CN1C(=O)c1ccccc1 | 0.572 | -1.05 | 0.225 | 0.703 | 1.74 | 1.39 | 0.283 | 0.612 (inactive) | 1.28 | 0.113 |
| C=C[C@@H](OC)[C@H](OC(=O)Nc1ccc(OC)cc1)c1ccc(OC)c(O)c1 | 0.54 | -0.998 | -0.087 | -0.624 | -1.06 | -0.401 | 1.23 | 3.56 (inactive) | -0.857 | 0.0505 |
| NCCCCCNC(=O)[C@@H]1C[C@@H]2C(=O)N3CCC[C@H]3C(=O)N2[C@@H]1c1ccc(O)cc1 | 1.19 | 0.0642 | 0.0232 | 0.42 | 0.714 | 0.976 | 1.1 | 0.0207 (inactive) | 1 | 0.0053 |
| O=C1O[C@H](c2ccccc2)[C@H](c2ccccc2)N2[C@H]1[C@@H](C(=O)N1CCCCCCC1)[C@]1(C(=O)Nc3ccc(C#CC4(O)CCCCCC4)cc31)[C@H]2c1ccc(O)cc1 | 3.63 | 1.42 | 0.807 | 0.822 | 1.36 | 1.36 | 1.2 | -2.46 (inactive) | 2.97 | 0.697 |
| CN1C(=O)[C@@H]2[C@@H](CC(COc3ccccc3)=C([C@H](O)CCc3ccccc3)[C@@H]2CO)C1=O | -0.138 | 0.342 | -0.103 | -0.195 | -0.492 | -0.207 | -0.0233 | -2.39 (inactive) | -0.167 | -0.236 |
| CCOC(=O)C1=CCN(S(=O)(=O)c2ccc(C)cc2)C1c1ccccc1 (stereo not given) | -0.0137 | 0.229 | -0.0232 | 0.535 | 1.5 | 1.44 | 1.2 | -0.158 (inactive) | 0.439 | 0.113 |
| COCCOC(=O)N1C(=O)[C@@]2(c3cc(C#CCCO)ccc31)[C@H](c1ccccc1OCCO)N1[C@H](c3ccccc3)[C@H](c3ccccc3)OC(=O)[C@H]1[C@@H]2C(=O)N1CCCCCCC1 | 2.91 | 0.821 | 0.452 | 0.413 | 1.14 | 1.72 | 1.32 | -3.3 (inactive) | 2.59 | 2.43 |
| CCCCC(=C=CC[C@H](O)c1ccc(OCCO)cc1)C[C@H](O)c1cc(Cl)cc(Cl)c1O | -0.268 | 0.092 | -0.186 | 0.214 | 0.323 | 1.05 | 0.965 | -2 (inactive) | 0.236 | -0.264 |
| CCOC(=O)C1=CCC(c2ccccc2)N(S(=O)(=O)c2ccc([N+](=O)[O-])cc2)C1 (stereo not given) | -0.239 | -0.181 | -0.112 | 0.154 | 1.17 | -0.0979 | 0.549 | -0.877 (inactive) | 0.06 | 0.0505 |
| O=C1C2C=CC(C(O)c3cccc(O)c3)N(Nc3ccccc3)C2C(=O)N1c1ccccc1 (stereo not given) | -0.0667 | -0.73 | -0.0901 | 0.212 | 1.08 | 0.977 | 1.11 | 1.23 (inactive) | 0.35 | -0.0003 |
| C=C(COC)/C(=C/C[C@H](OC(C)=O)c1cccc(OCCO)c1)c1cnc2ccccc2c1 | -0.194 | 0.569 | -0.0325 | 1.05 | 1.26 | 0.743 | 1.11 | 1.46 (inactive) | 0.654 | 0.107 |
| COc1ccc(C(O)C2C=CC3C(=O)N(c4ccccc4)C(=O)C3N2Nc2ccc(C(C)C)cc2)c2ccccc12 (stereo not given) | -0.0766 | 0.309 | 0.0442 | 0.7 | 1.59 | 1.49 | 1.16 | -1.31 (inactive) | 1.83 | -0.148 |
| [N-]=[N+]=NCc1ccccc1[C@@H]1OC(c2ccc(OCCCO)cc2)=N[C@]1(Cc1ccccc1N=[N+]=[N-])C(=O)NCCN1CCOCC1 | -0.0579 | 0.909 | 0.088 | 0.828 | 1.56 | 1.19 | 1.25 | 0.982 (inactive) | 1.11 | -0.213 |

| SMILES | composite z-score [1] | composite z-score [2] | composite z-score [3] | composite z-score [4] | composite z-score [5] | composite z-score [6] | composite z-score [7] | z-score [8] | composite z-score [9] | composite z-score [10] |
| --- | --- | --- | --- | --- | --- | --- | --- | --- | --- | --- |
| COCCOC(=O)N1C(=O)[C@@]2(c3cc(C#Cc4ccc(OC)cc4)ccc31)[C@H](C(=O)NC[C@H](O)c1ccccc1)[C@H]1C(=O)O[C@H](c3ccccc3)[C@H](c3ccccc3)N1[C@@H]2c1ccc(OCCO)cc1 | -0.157 | 0.946 | -0.12 | 0.912 | 1.12 | 1.46 | 1.28 | 0.643 (inactive) | 0.41 | -0.0994 |
| O=C1C2C=CC(C(O)c3ccc4c(c3)OCO4)N(Nc3ccccc3)C2C(=O)N1c1ccccc1 (stereo not given) | 0.154 | -0.186 | 0.0917 | 0.847 | 1.55 | 1.46 | 1.09 | -0.545 (inactive) | 1.38 | -0.204 |
| C=C(COC)C(=O)CC[C@@H](OC(=O)c1cccnc1)c1ccccc1OCCO | 0.403 | 1.66 | -0.122 | 0.276 | -0.427 | 0.754 | 0.655 | 0.0248 (inactive) | 0.327 | 0.0176 |
| C=CCC(OC(C)=O)[C@@H]1[C@@H](N(Cc2ccc(-c3cccc(C(F)(F)F)c3)o2)C(=O)c2cccc3ccccc23)c2cc(OCCCO)ccc2N1C(=O)Cc1ccc(OC)cc1 (stereo not given in full) | -0.238 | -0.125 | -0.143 | -0.0597 | -0.386 | 0.0701 | -0.398 | 0.317 (inactive) | 0.378 | -0.179 |
| O=C(CS)NCCCCCCNC(=O)[C@@H]1C[C@@H]2C(=O)NCC(=O)N2[C@@H]1c1ccc(O)cc1 | 0.169 | -0.0906 | -0.157 | -0.505 | -0.918 | -0.75 | 0.729 | -1.15 (inactive) | -0.183 | -0.0324 |
| CO[C@H]1O[C@H](CO)[C@@H](OC(=O)c2ccc(Br)cc2)[C@@H]2OC(=O)[C@H](Cc3ccccc3)C/C=C/C[C@@H](Cc3ccccc3)C(=O)O[C@@H]12 | -0.287 | 0.418 | -0.0048 | 0.706 | 0.496 | 1.64 | 0.615 | -0.215 (inactive) | -0.024 | -0.0645 |
| CN(C)C(=O)[C@@]1(Cc2ccccc2)COC(c2ccc(OCCCO)cc2)=N1 | 0.862 | -0.111 | 0.0412 | -0.055 | -0.266 | 1.81 | 0.61 | -0.698 (inactive) | -0.341 | 0.217 |
| C=CCC(OC(C)=O)[C@@H]1[C@@H](N(Cc2cccc3ccccc23)C(=O)c2ccc(-c3ccccc3)cc2)c2cc(OCCCO)ccc2N1C(=O)c1ccc(-c2ccccc2)cc1 (stereo not given in full) | -0.0061 | 0.356 | -0.06 | 0.0099 | 0.369 | 0.0975 | -0.453 | -0.774 (inactive) | 0.392 | 0.0274 |
| CCCCCCCCCCC(O)C1C=CC2C(=O)N(c3ccccc3)C(=O)C2N1Nc1ccccc1F (stereo not given) | 0.51 | -0.165 | -0.0647 | 0.183 | -0.503 | 1.22 | 0.586 | 0.15 (inactive) | -0.08 | -0.185 |
| C=CCNC(=O)[C@@H]1[C@H]2C(=O)O[C@H](c3ccccc3)[C@H](c3ccccc3)N2[C@H](c2ccc(O)cc2)[C@@]12C(=O)Nc1ccc(C#CCC(C(=O)OC)C(=O)OC)cc12 | -0.174 | 0.198 | -0.18 | 0.163 | 0.162 | 0.749 | 0.95 | 1.03 (inactive) | 0.249 | 0.0623 |
| Cc1ccccc1C(O)C1C=CC2C(=O)NC(=O)C2N1Nc1ccc(Cl)cc1Cl (stereo not given) | 0.51 | 0.328 | 0.0342 | 0.5 | 1.48 | 1.73 | 1.04 | 0.0623 (inactive) | 0.504 | -0.283 |
| CN1C=C(C(=O)OCCS(C)(=O)=O)C(C(=O)OCCS(C)(=O)=O)=CC(c2ccc(CO)cc2)=CC1c1cccs1 (stereo not given) | -0.0269 | -0.0376 | -0.0448 | 0.236 | -0.0588 | 1.47 | 1.03 | 2.55 (inactive) | 0.0216 | 0.0024 |
| COC(=O)[C@@]1(Cc2ccc(F)cc2)[C@H]2c3cc(C(=O)N(C)C)n(Cc4c(CO)[nH]cc(C)c4=O)c3C[C@H]2CN1C(=O)c1ccccc1 | 0.535 | -0.199 | 0.142 | 1.16 | 1.42 | 2.1 | 1.15 | 1.09 (inactive) | 0.255 | -0.0237 |
| COC(=O)[C@@]1(Cc2ccccc2CN=[N+]=[N-])N=C(c2ccc(OCCCO)cc2)O[C@H]1c1ccccc1CN=[N+]=[N-] | 0.629 | -0.43 | -0.0457 | 0.0746 | -0.733 | 0.846 | 1.22 | -1.23 (inactive) | -0.574 | -0.226 |
| CN1C(=O)C2C=CC(C(O)c3ccc(F)cc3)N(NC(=O)OC(C)(C)C)C2C1=O (stereo not given) | -0.179 | -0.598 | 0.0505 | 0.257 | 1 | 1.68 | 1.38 | 0.186 (inactive) | 0.734 | -0.0464 |
| C=C(C)C1CCC(C(O)C2C=CC3C(=O)N(C)C(=O)C3N2Nc2cc(OC)c(OC)c(OC)c2)CC1 (stereo not given) | 0.735 | 0.287 | 0.115 | 0.334 | 1.57 | 1.97 | 1.29 | 1.12 (inactive) | 1.07 | -0.0296 |
